# Source: PubChem BioAssay
# For some assays here: Entries with a potency or affinity are not part of this list. Active and inactive are the calls of the source.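 Rule for the calls, unless noted: active = primary screen activator hit with a dose response curve and TRPC4 channel activation at any tested dose; inactive = no activation, no dose response, or not a primary hit.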
# Key:
# [1] = test system: TRPC4 beta (transient receptor potential cation channel C4), mouse; assay: activators of mouse TRPC4 channel, confirmation, cell-based, Fluo4 calcium, HEK293 TRPC4beta/mu-opioid, duplicates, 10 µM (AID 2426;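 active = fluorescence ratio normalized to control raised more than 50% in primary screen plus both repeat runs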;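 for activation: percent rise of integrated ratio over buffer wells lacking compound which define 0%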); details: Fluo4 calcium fluorescence, at 10 µM; stronger effect = higher value
# [2] = test system: transient receptor potential cation channel C4 beta (TRPC4), mouse; assay: activators of mouse TRPC4 channel, confirmation, cell-based, second round, Fluo4, HEK293 TRPC4beta/mu-opioid, 1 µM (AID 2461;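 active = primary screen active and over 50% activation in each of two duplicate runs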); details: Fluo4 calcium fluorescence, at 1 µM; stronger effect = higher value
# [3] = test system: TRPC4 (transient receptor potential cation channel C4 beta), mouse; assay: positive allosteric modulators of mouse TRPC4, confirmation, cell-based, second round, Fluo-4, HEK293 TRPC4beta/mu-opioid, 1 µM (AID 2554;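 active = primary screen hit whose fluorescence ratio, in both repeats, exceeds the weak agonist control mean by 3 SD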); details: DAMGO EC20, Fluo-4 calcium flux, at 1 µM; stronger effect = higher value
# [4] = test system: TRPC4 beta (transient receptor potential cation channel C4), mouse; assay: positive allosteric modulators of mouse TRPC4, confirmation, cell-based, Fluo-4, HEK293 TRPC4beta/mu-opioid (AID 2555;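 active = primary screen hit whose calcium fluorescence ratio, in both repeats, exceeds the weak agonist control mean by 3 SD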); details: DAMGO EC20, Fluo-4 calcium flux, at 10 µM; stronger effect = higher value
# [5] = biological target: Short transient receptor potential channel 4 (Mus musculus) (UniProt Q9QUQ5); assay: inhibitors of mouse TRPC4 channel, confirmation, cell-based, Fluo4, HEK293 TRPC4beta/mu-opioid (AID 2636;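 active = calcium signal cut by more than 3 SD below the full-agonist control yet still positive, in both repeats and the earlier primary screen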); details: DAMGO, Fluo4 calcium flux, at 10 µM; stronger effect = higher value
# [6] = biological target: Short transient receptor potential channel 4 (Mus musculus) (UniProt Q9QUQ5); assay: inhibitors of mouse TRPC4 channel, confirmation, cell-based, second round, Fluo4, HEK293 TRPC4beta/mu-opioid, 1 µM (AID 2637;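 active = calcium signal ratio cut to more than 3 SD under the fully stimulated control mean yet still positive, in both repeats and the primary screen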;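 for inhibition: percent of integrated ratio relative to wells lacking test compound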); details: Fluo4 calcium flux, DAMGO, at 1 µM; stronger effect = higher value
# [7] = biological target: Short transient receptor potential channel 4 (Mus musculus) (UniProt Q9QUQ5); assay: mouse TRPC4 channel activators, dose response, cell-based, HEK293 TRPC4/mu-opioid, Fluo-4 calcium (AID 434937)
# [8] = biological target: Short transient receptor potential channel 4 (Mus musculus) (UniProt Q9QUQ5); assay: TRPC4 positive allosteric modulators, dose response, cell-based, HEK293 TRPC4/mu-opioid, Fluo-4 calcium, EC20 DAMGO (AID 434941;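 active = earlier screen potentiator hit that boosts the TRPC4 ion channel at some dose, with a dose response; inactive = no potentiation, no dose response, or not a prior hit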;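 note: calcium entry triggered by an EC20 dose of DAMGO at the co-expressed mu-opioid receptor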)
# [9] = biological target: Short transient receptor potential channel 6 (Mus musculus) (UniProt Q61143); assay: inhibition of mouse TRPC6 channel, confirmation, selectivity assay for TRPC4 inhibitor project, cell-based, HEK293, membrane potential dye, duplicate (AID 434948;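 active = active in primary screen and both duplicates, each dropping signal beyond three positive-control SD with fluorescence still positive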); details: HEK293 TRPC6, membrane potential dye fluorescence, at 10 µM, stimulated with maximal-effect acetylcholine; stronger effect = higher value
# [10] = biological target: Short transient receptor potential channel 6 (Mus musculus) (UniProt Q61143); assay: activation of mouse TRPC6 channel, confirmation, selectivity assay for TRPC4 activator project, cell-based, HEK293, membrane potential dye, duplicate (AID 434950;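 active = membrane potential signal rise above negative control mean plus 3 SD in both duplicates, also active in the earlier TRPC4 screen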;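 for activation: 0% = buffer only wells and 100% = acetylcholine maximal-effect wells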); details: HEK293 TRPC6, membrane potential fluorescence, at 10 µM; stronger effect = higher value
# [11] = biological target: Short transient receptor potential channel 6 (Mus musculus) (UniProt Q61143); assay: TRPC6 potentiation by TRPC4 potentiator hits, confirmation, selectivity assay for TRPC4 potentiator project, HEK293 cells, membrane potential dye, duplicate (AID 434952;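 active = compound raising the membrane signal above positive-control mean plus 3 SD in both repeats, and a primary screen hit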); details: HEK293 TRPC6, membrane potential dye fluorescence, at 10 µM, maximal acetylcholine added after compound; stronger effect = higher value
# [12] = biological target: Short transient receptor potential channel 4 (Mus musculus) (UniProt Q9QUQ5); assay: calcium flux activators in TRPC4/5HT1a cells, counter-screen for TRPC4 activator project, cell-based, second counter screen, HEK293 TRPC4/5HT1a, Fluo-4 (AID 434977;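 active = calcium signal rise above buffer-control mean plus 5 SD in both duplicates, and also a hit in the primary screen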); details: Fluo-4 calcium flux, at 10 µM; stronger effect = higher value
# [13] = calcium flux inhibitors in TRPC4/5HT1a cells, confirmation, counter-screen for TRPC4 inhibitor project, cell-based, second counter screen, HEK293 TRPC4/5HT1a, Fluo-4 (AID 434978;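 active = primary screen active whose calcium signal fell more than 3 SD beyond the full-serotonin control mean in both duplicate plates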;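 for outcome: serotonin given first at submaximal then at maximal dose after compound preincubation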); details: Fluo-4 calcium flux, at 10 µM, serotonin added to trigger calcium flux; stronger effect = higher value
# [14] = test system: TRPC4 (mouse), co-expressed with 5HT1a in HEK293; assay: calcium flux potentiators in TRPC4/5HT1a cells, confirmation, counter-screen for TRPC4 potentiator project, cell-based, second counter screen, HEK293 TRPC4/5HT1a, Fluo-4 (AID 434979;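 active = signal rise over 3 SD above mean of control wells given weak agonist, in both repeats and first screen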); details: Fluo-4 calcium flux, at 10 µM, serotonin added at its EC20 dose; stronger effect = higher value
# [15] = calcium flux activation in mu-opioid HEK293 cells, confirmation, counter-screen for TRPC4 activator project, cell-based, HEK293 mu-opioid receptor line (AID 449723;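 active = hit in primary screen, with calcium signal over 5 SD above buffer well mean in both duplicates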;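 note: counter screen cells carry the mu-opioid receptor alone and lack TRPC4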); details: Fluo-4 calcium fluorescence, at 10 µM; stronger effect = higher value
# [16] = calcium flux enhancement in mu-opioid HEK293 cells, confirmation, counter-screen for TRPC4 allosteric potentiator project, cell-based, HEK293 mu-opioid receptor line (AID 449724;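 active = calcium signal rise more than 3 SD above the low-dose agonist control mean, in both duplicate plates and the primary screen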); details: Fluo-4 calcium flux, at 10 µM, compound added before EC20 DAMGO stimulus; stronger effect = higher value
# Short transient receptor potential channel 6 (Mus musculus), sequence (Q61143 whole entry, looked up): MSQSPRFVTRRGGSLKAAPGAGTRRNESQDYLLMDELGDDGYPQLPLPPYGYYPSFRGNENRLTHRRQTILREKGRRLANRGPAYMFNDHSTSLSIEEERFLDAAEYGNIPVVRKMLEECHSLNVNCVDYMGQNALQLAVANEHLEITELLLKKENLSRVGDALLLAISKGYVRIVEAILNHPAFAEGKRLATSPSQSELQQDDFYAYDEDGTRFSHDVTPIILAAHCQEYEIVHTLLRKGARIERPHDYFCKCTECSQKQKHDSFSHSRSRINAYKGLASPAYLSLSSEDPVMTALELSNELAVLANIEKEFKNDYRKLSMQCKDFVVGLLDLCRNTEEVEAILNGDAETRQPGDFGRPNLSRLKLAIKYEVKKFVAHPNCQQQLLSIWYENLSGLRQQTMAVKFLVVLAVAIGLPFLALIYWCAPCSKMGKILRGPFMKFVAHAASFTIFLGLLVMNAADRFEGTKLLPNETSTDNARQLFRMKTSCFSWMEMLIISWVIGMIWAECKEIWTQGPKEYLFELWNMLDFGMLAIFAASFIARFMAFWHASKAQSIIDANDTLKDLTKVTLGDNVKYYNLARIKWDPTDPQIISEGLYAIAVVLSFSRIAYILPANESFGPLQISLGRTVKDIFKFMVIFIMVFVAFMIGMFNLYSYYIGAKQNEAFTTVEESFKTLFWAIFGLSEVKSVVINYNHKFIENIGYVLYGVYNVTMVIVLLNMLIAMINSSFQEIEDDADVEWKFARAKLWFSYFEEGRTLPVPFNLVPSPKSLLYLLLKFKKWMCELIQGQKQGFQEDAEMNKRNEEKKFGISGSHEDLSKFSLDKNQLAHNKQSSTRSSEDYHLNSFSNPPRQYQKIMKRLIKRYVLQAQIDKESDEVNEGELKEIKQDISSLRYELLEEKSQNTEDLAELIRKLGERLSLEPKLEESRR
# Short transient receptor potential channel 4 (Mus musculus), sequence (Q9QUQ5 whole entry, looked up): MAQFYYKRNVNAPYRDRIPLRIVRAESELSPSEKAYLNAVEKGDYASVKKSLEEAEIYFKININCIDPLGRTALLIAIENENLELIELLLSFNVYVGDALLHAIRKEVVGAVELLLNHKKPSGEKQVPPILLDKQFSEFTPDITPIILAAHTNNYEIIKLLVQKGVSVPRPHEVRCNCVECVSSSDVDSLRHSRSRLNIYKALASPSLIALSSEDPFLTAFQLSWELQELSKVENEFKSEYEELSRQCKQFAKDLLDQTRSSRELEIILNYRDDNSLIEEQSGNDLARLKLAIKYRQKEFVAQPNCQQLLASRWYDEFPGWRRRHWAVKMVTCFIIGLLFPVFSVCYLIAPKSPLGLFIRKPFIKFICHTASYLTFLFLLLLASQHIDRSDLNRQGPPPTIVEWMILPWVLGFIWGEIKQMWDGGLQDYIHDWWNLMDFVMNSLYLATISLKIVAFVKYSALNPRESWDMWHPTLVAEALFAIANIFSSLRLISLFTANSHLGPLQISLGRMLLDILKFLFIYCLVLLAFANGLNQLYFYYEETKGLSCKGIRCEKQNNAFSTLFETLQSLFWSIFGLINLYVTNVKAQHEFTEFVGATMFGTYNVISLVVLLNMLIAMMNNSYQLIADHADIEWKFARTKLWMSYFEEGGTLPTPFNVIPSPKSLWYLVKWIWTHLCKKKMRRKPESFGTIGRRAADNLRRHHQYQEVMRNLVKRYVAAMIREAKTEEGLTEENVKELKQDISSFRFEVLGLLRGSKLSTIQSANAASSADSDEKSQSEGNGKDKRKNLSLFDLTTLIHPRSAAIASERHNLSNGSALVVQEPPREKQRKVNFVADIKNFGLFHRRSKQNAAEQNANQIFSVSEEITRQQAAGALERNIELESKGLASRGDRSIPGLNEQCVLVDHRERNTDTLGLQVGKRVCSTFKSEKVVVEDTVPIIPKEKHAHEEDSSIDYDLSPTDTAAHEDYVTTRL
compound,measurement,setting,value
CC12CN3CC(C)(CN(C1)C3c1ccc(Cl)cc1Cl)C2O (stereo not drawn),activation,[1],66% (active)
same,outcome,[2],inactive
same,outcome,[3],inactive
same,outcome,[4],inactive
same,outcome,[5],inactive
same,inhibition,[6],64% (active)
same,outcome,[7],inactive
same,outcome,[8],inactive
same,outcome,[9],inactive
same,outcome,[10],inactive
same,outcome,[11],inactive
same,outcome,[12],inactive
same,outcome,[13],inactive
same,outcome,[14],inactive
same,outcome,[15],inactive
same,outcome,[16],inactive
Cc1cc2[nH]c3ccccc3c2c(C)n1,outcome,[1],inactive
same,outcome,[2],inactive
same,outcome,[3],inactive
same,outcome,[4],inactive
same,inhibition,[5],87% (active)
same,outcome,[6],inactive
same,outcome,[7],inactive
same,outcome,[8],inactive
same,inhibition,[9],41.5% (active)
same,outcome,[10],inactive
same,outcome,[11],inactive
same,outcome,[12],inactive
same,inhibition,[13],20.3% (active)
same,outcome,[14],inactive
same,outcome,[15],inactive
same,outcome,[16],inactive
Cc1ccc(O)c(CNc2nc3ccccc3[nH]2)c1,outcome,[1],inactive
same,outcome,[2],inactive
same,outcome,[3],inactive
same,outcome,[4],inactive
same,inhibition,[5],96% (active)
same,inhibition,[6],76% (active)
same,outcome,[7],inactive
same,outcome,[8],inactive
same,outcome,[9],inactive
same,outcome,[10],inactive
same,outcome,[11],inactive
same,outcome,[12],inactive
same,inhibition,[13],24.5% (active)
same,outcome,[14],inactive
same,outcome,[15],inactive
same,outcome,[16],inactive
CC1CCCCN1CCCNC(=O)c1nn(C)c2c1CSc1ccccc1-2 (stereo not drawn),outcome,[1],inactive
same,outcome,[2],inactive
same,outcome,[3],inactive
same,outcome,[4],inactive
same,inhibition,[5],94% (active)
same,outcome,[6],inactive
same,outcome,[7],inactive
same,outcome,[8],inactive
same,outcome,[9],inactive
same,outcome,[10],inactive
same,outcome,[11],inactive
same,outcome,[12],inactive
same,outcome,[13],inactive
same,outcome,[14],inactive
same,outcome,[15],inactive
same,outcome,[16],inactive
COc1ccccc1N(C(=O)c1snc(C(N)=O)c1N)C(C(=O)NC1CCCC1)c1ccc2ncccc2c1 (stereo not drawn),outcome,[1],inactive
same,outcome,[2],inactive
same,outcome,[3],inactive
same,outcome,[4],inactive
same,inhibition,[5],41% (active)
same,outcome,[6],inactive
same,outcome,[7],inactive
same,outcome,[8],inactive
same,outcome,[9],inactive
same,outcome,[10],inactive
same,outcome,[11],inactive
same,outcome,[12],inactive
same,inhibition,[13],40.6% (active)
same,outcome,[14],inactive
same,outcome,[15],inactive
same,outcome,[16],inactive
Cc1ccc(C(C(=O)NC(C)(C)C)N(C(=O)CCC(=O)Nc2ccccn2)c2ccccc2F)cc1 (stereo not drawn),outcome,[1],inactive
same,outcome,[2],inactive
same,outcome,[3],inactive
same,outcome,[4],inactive
same,inhibition,[5],61% (active)
same,outcome,[6],inactive
same,outcome,[7],inactive
same,outcome,[8],inactive
same,outcome,[9],inactive
same,outcome,[10],inactive
same,outcome,[11],inactive
same,outcome,[12],inactive
same,inhibition,[13],28.9% (active)
same,outcome,[14],inactive
same,outcome,[15],inactive
same,outcome,[16],inactive
CCOc1c(Cl)cc(CNCC(O)c2ccccc2)cc1OC (stereo not drawn),outcome,[1],inactive
same,outcome,[2],inactive
same,outcome,[3],inactive
same,outcome,[4],inactive
same,inhibition,[5],86% (active)
same,outcome,[6],inactive
same,outcome,[7],inactive
same,outcome,[8],inactive
same,outcome,[9],inactive
same,outcome,[10],inactive
same,outcome,[11],inactive
same,outcome,[12],inactive
same,outcome,[13],inactive
same,outcome,[14],inactive
same,outcome,[15],inactive
same,outcome,[16],inactive
Cc1ccc(-n2nc(-c3cccs3)cc2C(=O)NCC2CCCO2)c(C)c1 (stereo not drawn),outcome,[1],inactive
same,outcome,[2],inactive
same,outcome,[3],inactive
same,outcome,[4],inactive
same,inhibition,[5],79% (active)
same,outcome,[6],inactive
same,outcome,[7],inactive
same,outcome,[8],inactive
same,outcome,[9],inactive
same,activation,[10],32% (active)
same,outcome,[11],inactive
same,outcome,[12],inactive
same,outcome,[13],inactive
same,outcome,[14],inactive
same,outcome,[15],inactive
same,outcome,[16],inactive
